In the library only some 19% were active in any assay of this set; here they are far more common.
HT1080 IDH1KD tx – qHTS for induction of synthetic lethality in tumor cells producing 2HG: qHTS for the HT-1080-IDH1KD cell line; 360,000 compounds, 2% hits; HT-1080 IDH1 knockdown viability, ATP luminescence, 48 h; Potency, µM (top dose mostly 46.1 µM), inactives show top-dose activity, negative = toxicity, most hits filed as cytotoxic; AID 686971, 2013;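 also: potency is read from the fitted curve at half-maximal effect; 0% = DMSO wells and -100% = cell-free medium wells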
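In this qHTS, HT-1080 cells depleted of IDH1 are exposed for 48 h at 37 °C to compound titrations. Toxicity is scored from CellTiter-Glo luminescence, with DMSO as full viability and medium alone as none.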
TDP1 cell CPT – qHTS for Inhibitors of human tyrosyl-DNA phosphodiesterase 1 (TDP1): qHTS in cells in presence of CPT; 420,000 compounds, 12% hits; Potency, µM (highest dose often 46.2 µM), for the others: at the top dose activity change, negative = growth inhibition, usual class: inhibitors; AID 686979, 2013; chicken DT40 Tdp1-/-;hTDP1 cells + 20 nM CPT, ATP luminescence, 48 h; also: potency is read from the fitted curve at half-maximal effect; nearly all actives have a fitted effect of over 55% in size
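Chicken DT40 Tdp1-/- cells stably complemented with human TDP1 were seeded at 400 cells/well in medium containing 20 nM camptothecin, exposed to pin-transferred compounds, and grown at 37 °C for at least 48 hr. Viability was read as ATP luminescence.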
uPA generation – qHTS for Inhibitors of Cell Surface uPA Generation | cell surface uPA generation assay, qHTS | Potency, µM (highest dose often 38.3 µM), for the others: top-dose activity change, negative = inhibition, usual class: inhibitors | AID 540303, 2011 | 330,000 compounds, 0.31% hits; active = well fitted inhibition curve with a large enough effect; inconclusive = small, poorly fitted or top-dose-only effect; inactive = no such curve, though single readings can be large or run the other way; tested in mouse RAW 264.7 cells; also: potency is read from the fitted curve at half-maximal effect; nearly all actives have a fitted effect of over 55% in size
IL-1B inflam inh – qHTS for Inhibitors of Inflammasome Signaling: IL-1-beta AlphaLISA Primary Screen | AID 743279, 2014 | THP-1 LPS/ATP IL-1B secretion, AlphaLISA, 16 h; stronger effect = lower value | activity change, % at 57.5 µM | 360,000 compounds, 4.7% hits; in the data active = activity change below about -50%; inconclusive = mostly about -30% to -49%
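THP-1 cells pretreated 1 hr with compounds (up to 57.5 uM final), then stimulated with LPS (250 ng/mL final) plus ATP (1.25 mM final); secreted IL-1B measured by AlphaLISA after 16 hr, decreased signal indicating inhibition.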
TDP1 cell noCPT – qHTS for Inhibitors of human tyrosyl-DNA phosphodiesterase 1 (TDP1): qHTS in cells in absence of CPT. 420,000 compounds, 15% hits. AID 686978, 2013. DT40 Tdp1-/- hTDP1 cells, no CPT, ATP luminescence, 48 h. Potency, µM (top dose mostly 46.2 µM), for the others: at the highest dose activity change, negative = growth inhibition, most hits filed as inhibitors; also: potency is read from the fitted curve at half-maximal effect; nearly all actives have a fitted effect of over 55% in size
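No-CPT arm: Tdp1-/-;hTDP1 DT40 cells (400/well) plus compounds, incubated ≥48 hr at 37 °C. Readout CellTiter-Glo luminescence.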
HT1080NT lethal – qHTS for induction of synthetic lethality in tumor cells producing 2HG: qHTS for the HT-1080-NT fibrosarcoma cell line; Potency, µM (doses to about 46.1 µM), inactives show at the highest dose activity, negative = less viability, usual class: cytotoxic; HT-1080-NT fibrosarcoma viability, CellTiter-Glo ATP luminescence, 48 h; 360,000 compounds, 1.6% hits;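 also: NT is the 2HG producing partner of a matched IDH1 knockdown line; potency is read from the fitted curve at half-maximal effect; 0% = DMSO-treated cells and -100% = media-only wells without cells; nearly all actives have a fitted effect of over 55% in size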
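Viability of the 2HG-overproducing fibrosarcoma line after 48 hours of compound exposure at 37 degrees C was determined by luminescence with CellTiter-Glo, and concentration-effect curves were then fitted and categorized.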
* marks the source's active call; other numbers are inactive results; [ ] = dose if it differs, or a comment. Unless noted, calls follow the shape of the dose curve; as a rule, active = well fitted curve in the direction sought with a large enough effect; inconclusive = small, poorly fitted or top-dose-only effect, or another doubt; inactive = no such curve, though single readings can be large; an effect the other way counts as inactive or inconclusive. Unless noted, % is scaled to controls: 0 for no effect and ±100 for the full control effect.

For CCOC(=O)c1ccc(NC(=S)Nc2ccc(C)cc2)cc1 the results were HT1080 IDH1KD tx inconclusive, TDP1 cell CPT 1%, uPA generation -1%, IL-1B inflam inh -8, TDP1 cell noCPT inconclusive and HT1080NT lethal -18%.
Screening CCCCC(NC(=O)Cc1c(C)c2cc3c(-c4ccccc4)coc3c(C)c2oc1=O)C(=O)O (centres undefined) returned HT1080 IDH1KD tx -19%, TDP1 cell CPT 32%, uPA generation 2%, IL-1B inflam inh 27, TDP1 cell noCPT -9% and HT1080NT lethal inconclusive.
CCOC(=O)C1CCN(C(=O)C2CCN(c3nc4ccc(OC)cc4s3)CC2)CC1 was read as HT1080 IDH1KD tx -15%, TDP1 cell CPT 13µM*, uPA generation -3%, IL-1B inflam inh -26, TDP1 cell noCPT 16µM* and HT1080NT lethal -2%.
For CNC(=S)N/N=C(\C)c1ccc(Cl)c(Cl)c1 the results were HT1080 IDH1KD tx -3%, TDP1 cell CPT 4.1µM*, uPA generation -6%, IL-1B inflam inh -12, TDP1 cell noCPT 5.2µM* and HT1080NT lethal -3%.
CN(C(=O)c1cccc(NC(=O)Cc2ccc(NC(=O)C3CCCN(S(=O)(=O)c4cccc([N+](=O)[O-])c4)C3)cc2)c1)C1CCCCC1 (centres undefined) was read as HT1080 IDH1KD tx 3%, TDP1 cell CPT -29%, uPA generation 9%, IL-1B inflam inh -2, TDP1 cell noCPT inconclusive and HT1080NT lethal 10%.
O=C(O)c1ccc2c(ccc3nn(-c4ccc(/C=C/c5ccc(-n6nc7ccc8cc(C(=O)O)ccc8c7n6)cc5[S+](=O)([O-])[O-])c([S+](=O)([O-])[O-])c4)nc32)c1 was read as TDP1 cell CPT 9% and TDP1 cell noCPT 0%.
Screening COc1ccccc1CNC(=O)C(=O)NCC(c1ccco1)S(=O)(=O)c1cccs1 (centres undefined) returned TDP1 cell CPT -30% and TDP1 cell noCPT inconclusive.
Fc1cnc(N2CCc3ccccc32)nc1N1CCc2ccccc21 was read as HT1080 IDH1KD tx -3%, TDP1 cell CPT inconclusive, uPA generation 1%, IL-1B inflam inh -14, TDP1 cell noCPT inconclusive and HT1080NT lethal -12%.
For Cn1c(=O)c2c(ncn2CC(O)CNc2ccc(F)cc2)n(C)c1=O (centres undefined) the results were HT1080 IDH1KD tx 5%, TDP1 cell CPT -19%, uPA generation -9%, IL-1B inflam inh 16, TDP1 cell noCPT -20% and HT1080NT lethal 4%.
For COc1c(-c2coc3cc4c(cc3c2=O)CC(OC(C)=O)C(C)(C)O4)ccc2c1C=CC(C)(C)O2 (centres undefined) the results were TDP1 cell CPT 1.3µM* and TDP1 cell noCPT 0.92µM*.
For O=C(c1cc(-c2ccc(O)cc2)on1)N1CCN(c2ccc(F)cc2)CC1 the results were HT1080 IDH1KD tx -2%, TDP1 cell CPT 21µM*, uPA generation 0%, IL-1B inflam inh -21, TDP1 cell noCPT inconclusive and HT1080NT lethal inconclusive.
For Cc1c(C(=O)NC(C)C)c(-c2ccccc2)nn1-c1ccccc1 the results were HT1080 IDH1KD tx 1%, TDP1 cell CPT -5%, uPA generation 29%, IL-1B inflam inh -3, TDP1 cell noCPT -20% and HT1080NT lethal 8%.
Screening COC(=O)c1ccc2nc(-c3ccc(C)cc3)c(Cc3cccc(F)c3)n2c1 returned HT1080 IDH1KD tx 5%, TDP1 cell CPT 21µM*, IL-1B inflam inh 31, TDP1 cell noCPT 21µM* and HT1080NT lethal -8%.
O=S(=O)(Nc1nc2ccccc2[nH]1)c1ccc(Cl)cc1 was read as HT1080 IDH1KD tx -12%, TDP1 cell CPT -12%, uPA generation -1%, IL-1B inflam inh -6, TDP1 cell noCPT -23% and HT1080NT lethal -7%.
Screening CS(=O)(=O)c1nc(-c2ccccc2)cc(-c2ccccc2)c1C#N returned HT1080 IDH1KD tx inconclusive, TDP1 cell CPT 1.5µM*, uPA generation -6%, IL-1B inflam inh -56*, TDP1 cell noCPT 2.9µM* and HT1080NT lethal 23µM*.
COc1ccc2c(c1)-c1nc(NC(=O)c3ccc(OC)c(Br)c3)sc1CC2 was read as TDP1 cell CPT inconclusive and TDP1 cell noCPT 8.2µM*.
`O=C(O)CCCN1C(=O)C(=O)/C(=C(/O)c2ccccc2)C1/C=C/c1ccccc1` (centres undefined) gave HT1080 IDH1KD tx 14%, TDP1 cell CPT inconclusive, uPA generation 0%, IL-1B inflam inh 0, TDP1 cell noCPT -11% and HT1080NT lethal 11%.
O=C(c1cnc(N2CCCCC2)c2ccccc12)N1CCN(c2cccc(Cl)c2)CC1 was read as TDP1 cell CPT inconclusive and TDP1 cell noCPT 16µM*.
CNS(=O)(=O)c1cccc(C(=O)OCC(=O)Nc2ccc3ccccc3c2)c1 was read as HT1080 IDH1KD tx -1%, TDP1 cell CPT -7%, uPA generation -2%, IL-1B inflam inh 20, TDP1 cell noCPT -3% and HT1080NT lethal -12%.
For COc1ccc(CC(N)c2csc(Nc3ccc(C(=O)c4ccccc4)cc3)n2)cc1 (centres undefined) the results were HT1080 IDH1KD tx inconclusive, TDP1 cell CPT 12µM*, IL-1B inflam inh -70*, TDP1 cell noCPT 9.2µM* and HT1080NT lethal inconclusive.
`Cc1cccc(N2CC(c3nc4ccccc4n3CCC3CCCCC3)CC2=O)c1` (centres undefined) gave TDP1 cell CPT inconclusive and TDP1 cell noCPT 18µM*.
Cc1cccc(NC(=O)c2nc[nH]c2C(=O)Nc2ccccc2[N+](=O)[O-])c1 was read as HT1080 IDH1KD tx 0%, TDP1 cell CPT 6.5µM*, uPA generation 9%, IL-1B inflam inh -2, TDP1 cell noCPT 2.9µM* and HT1080NT lethal 9%.
For CCOc1ccc(NC(=O)C2CCCN(c3ccc(Sc4ccc(C)cc4)nn3)C2)cc1 (centres undefined) the results were TDP1 cell CPT -14% and TDP1 cell noCPT -21%.
Screening CC1(C(=O)NCc2ccc(C(F)(F)F)cc2)CCN1Cc1ccccc1OC(F)F (centres undefined) returned HT1080 IDH1KD tx inconclusive, TDP1 cell CPT inconclusive, IL-1B inflam inh -9, TDP1 cell noCPT 23µM* and HT1080NT lethal -15%.
Screening COc1cccc(C(c2nnnn2Cc2ccco2)N2CCN(Cc3ccccc3)CC2)c1OC (centres undefined) returned HT1080 IDH1KD tx -5%, TDP1 cell CPT inconclusive, uPA generation 1%, IL-1B inflam inh -13, TDP1 cell noCPT -19% and HT1080NT lethal -5%.
`CC1CCCCN1S(=O)(=O)c1ccc(C(=O)Nc2ccccc2-c2nc3ccccc3[nH]2)cc1` (centres undefined) gave HT1080 IDH1KD tx -30%, TDP1 cell CPT 21µM*, uPA generation -3%, IL-1B inflam inh 2, TDP1 cell noCPT 15µM* and HT1080NT lethal -13%.

Assay outcomes: PubChem, National Center for Advancing Translational Sciences (NCATS)
